Records with an inconclusive call do not appear. Unmarked numbers belong to inactive results. Activity calls are given as the source filed them. The call rests on the fitted dose curve; in most records, active means well fitted inhibition curve with a large enough effect; inconclusive means small, poorly fitted or top-dose-only effect; inactive means no such curve, though single readings can be large or run the other way. Where a SMILES comes first, the peptide text is derived from it. The star is where a group is joined. PhAc = O=C(Cc1ccccc1)*
The compounds below were run against Cytochrome P450 3A7 (Homo sapiens) (UniProt P24462) (assay: Cytochrome P450 family 3 subfamily A member 7 (CYP3A7) small molecule antagonists: luciferase biochemical qHTS assay (AID 1963596; further: nearly all actives have a fitted effect of over 40% in size)). Conditions: P450-Glo CYP3A7 enzyme luminescence, 1 h; series mostly up to 57.4 µM; activity change, negative = inhibition: at the top concentration.
Method in brief: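 Luminescence from luciferin released by CYP3A7 from a proluciferin substrate, read 20 min after detection reagent. Compound and enzyme-substrate mix sat 10 min before NADPH regeneration solution; reaction ran 1 h at room temperature.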
On the % scale 0 is the no-effect control and ±100 the full control effect; potency means the concentration at half of the fitted maximal effect.

Sequence of Cytochrome P450 3A7 (Homo sapiens) (P24462 whole entry, looked up): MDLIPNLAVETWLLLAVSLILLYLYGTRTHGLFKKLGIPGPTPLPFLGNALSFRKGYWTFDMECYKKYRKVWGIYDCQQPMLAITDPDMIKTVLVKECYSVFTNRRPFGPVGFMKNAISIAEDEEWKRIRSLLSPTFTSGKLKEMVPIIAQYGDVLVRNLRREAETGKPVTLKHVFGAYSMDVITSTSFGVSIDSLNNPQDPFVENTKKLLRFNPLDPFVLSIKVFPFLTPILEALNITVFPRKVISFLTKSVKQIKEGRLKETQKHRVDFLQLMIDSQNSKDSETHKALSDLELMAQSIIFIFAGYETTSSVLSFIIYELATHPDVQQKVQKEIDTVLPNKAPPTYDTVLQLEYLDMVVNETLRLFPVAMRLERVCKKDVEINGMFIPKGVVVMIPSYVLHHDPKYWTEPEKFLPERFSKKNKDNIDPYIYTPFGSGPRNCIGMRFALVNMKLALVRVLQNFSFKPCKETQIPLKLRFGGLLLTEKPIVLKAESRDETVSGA

| SMILES | activity change, negative = inhibition | Potency |
| --- | --- | --- |
| CCC(=C(c1ccc(OCCN2CCCC2)cc1)c1ccc(OCCN2CCCC2)cc1)c1ccccc1 | 0% [at 11.5 µM] |  |
| Nc1nc(N)c2nc(CNc3ccc(C(=O)N[C@@H](CCC(=O)O)C(=O)O)cc3)cnc2n1 | 0% |  |
| CCCCC(CC)COC(=O)CC(C(=O)OCC(CC)CCCC)S(=O)(=O)O (centres undefined) | 0% |  |
| Oc1ccc(C2(c3ccccc3F)CCC(F)(F)CC2)cc1 |  | 5.01 µM (active) |
| Cc1ccc(-c2nnc(Nc3ccc(Br)cc3)c3ccccc23)cc1S(=O)(=O)NCc1nc2ccccc2[nH]1 | 0% |  |
| COc1ccc(NC(=O)c2ccc(-c3ccc(C(=N)N)cc3C)cc2)cc1N1CCN(C)CC1 | -26.3% |  |
| O=C1C(c2[nH]c3ccc(S(=O)(=O)O)cc3c2O)=Nc2ccc(S(=O)(=O)O)cc21 | -24.1% |  |
| CCCCC(O)c1ccccc1 (centres undefined) | 1.72% |  |
| CCOc1ccc(C(NC(=O)c2cc(OC)c(OC)c(OC)c2)c2cc(Cl)c3cccnc3c2O)cc1 (centres undefined) | -7.34% |  |
| Cn1c(=O)c2c(nc(CN3CCN(C(=O)C4CC4)CC3)n2Cc2cccc(F)c2)n(C)c1=O | -21.1% |  |
| Nc1ncnc2c1c(-c1ccc(Cl)cc1)nn2-c1cccc(-c2cnnn2Cc2cccc(-c3ccccc3)c2)c1 | -2.15% |  |
| OC1CCC(Nc2ncc3nc(Nc4c(F)cc(F)cc4F)n([C@H]4CCOC4)c3n2)CC1 (some centres undefined) | -16.8% |  |
| CCCN(CCc1cccs1)[C@H]1CCc2c(O)cccc2C1 | 0% |  |
| CCCN(CCN1CCN(c2ccccc2OC)CC1)C1CCc2ncsc2C1 (centres undefined) | 22.7% |  |
| On1ncc(C2CCNCC2)c1-c1cccc(-c2ccccc2)c1 | -25.3% |  |
| CCCCCC/C=C\CCCCCCCc1cccc(O)c1C(=O)O | -3.32% |  |
| COC(=O)CCC(=O)CN | -1.05% |  |
| NS(=O)(=O)c1ccc(NC(=O)Nc2ccc(F)cc2)cc1 | -0.134% |  |
| Cc1ccc(CNC(=O)C2CCN(S(=O)(=O)c3c(C)noc3/C=C/c3ccccc3F)CC2)o1 | 3.63% |  |
| Cc1nc(NC(=O)N2CCCC2C(N)=O)sc1-c1csc(C(C)(C)C)n1 (centres undefined) | -26.1% |  |

| SMILES | activity change, negative = inhibition | Potency |
| --- | --- | --- |
| CCCCC(=O)O | 0% |  |
| CC(=O)NC[C@H]1CN(c2ccc(N3CCSCC3)c(F)c2)C(=O)O1 | -20.4% |  |
| COc1ccc(OC)c(-c2ccc(NC(=O)c3ccncc3F)cc2)c1 | -23.3% |  |
| COc1ccc(C=CC(=O)O)cc1 | 2.44% |  |
| COc1ccc(C(=O)Nc2ccc3oc(-c4ccc(OC)cc4)nc3c2)cc1 | 0.861% |  |
| CCc1ccc(CN(Cc2ccco2)C(=O)COc2ccccc2Cl)cc1 | 10.1% |  |
| Cc1ccc(S(=O)(=O)N2CCc3cc(C(=O)Nc4ccc(C(F)(F)F)cc4)ccc32)cc1 | -19.4% |  |
| Cc1cc(OCCCS(C)(=O)=O)cc(C)c1-c1cccc(COc2ccc3c(c2)OCC3CC(=O)O)c1 (centres undefined) | 0% |  |
| CC(=O)Oc1cc(C(F)(F)F)ccc1C(=O)O | -17% |  |
| C[S+](=O)([O-])Nc1ccc(-c2ccc3nc(-c4cccc(OC(F)(F)F)c4)[nH]c3c2)cc1 | 1.4% |  |
| COc1ccc(C#Cc2ccc(C(=O)N3CCC[C@@H](O)C3)c(F)c2)cc1 | -7.99% |  |
| O=C(O)c1ccccc1NC(=O)N1CCC(c2ccccc2C(F)(F)F)CC1 | 0% |  |
| CCCCCCCCNC(C)C(O)c1ccc(SC(C)C)cc1 (centres undefined) | -2.67% |  |
| COc1ccc([C@@H]2N[C@H](C(=O)O)Cc3c2[nH]c2ccccc32)cc1CN1CCN(c2ccccc2F)CC1 | -22.8% |  |
| CCOC(=O)CNC(=O)[C@@H]1CCCN1C(=O)Cc1ccccc1 (PhAc-Pro-Gly-OEt) | -27.5% |  |
| COc1ccc(CC(=O)Nc2c(C(=O)N3CCN(c4ccccc4F)CC3)oc3ccccc23)cc1OC | 0% |  |
| O=C(Cn1c(=O)n(-c2ccc(Cl)cc2)c(=O)c2oc3ccccc3c21)Nc1ccccc1 | -11.9% |  |
| O=[N+]([O-])c1ccc(Oc2ccc(N=C=S)cc2)cc1 |  | 2.39 µM (active) |
| CCCCc1c(-c2ccc(OC)cc2)[nH]c2nccnc12 | 0% |  |
